Source: PubChem (National Center for Advancing Translational Sciences (NCATS))
A selection: hits, their analogues and other compounds. The true share with any hit is near 1.4%.
Mm-Cpn inhibitor: inhibitors of Methanococcus maripaludis chaperonin TRiC (MmCpn); purified Mm-Cpn ATPase, ADP Transcreener TR-FRET; Potency, µM (highest dose often 76.9 µM), without a hit: at the top dose activity, negative = inhibition, hits mostly inhibitors; 330,000 compounds, 0.031% hits; AID 504842; active = well fitted inhibition curve with a large enough effect; inconclusive = small, poorly fitted or top-dose-only effect; note: potency is the fitted concentration of half-maximal effect; % is set by controls: 0 for no effect and ±100 for the full control effect; nearly all actives have a fitted effect of over 80% in size
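ATP (10 uM final) was added to archaeal chaperonin (25 nM final) after 10 min exposure to test compound at 37°C; after 30 min further incubation, ADP was detected by competitive TR-FRET.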
KCNH2 3.1 block: inhibitors of human KCNH2 3.1 potassium channel isoform; U2OS KCNH2 3.1, thallium flux FluxOr; active compounds read low; activity change, % (tested at about 1.8 µM); 340,000 compounds, 0.95% hits; AID 720553;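 active = maximum activity change below -70%; inconclusive = maximum activity change from -70% to -50%; inactive = maximum activity change above -50%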;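 note: thallium influx rate constant from kinetic fluorescence after stimulation buffer; % is set by controls: 0 for no effect and ±100 for the full control effect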
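Channel expression came from 3.1 mutant virus (1.77 x 10^8 /mL) applied to suspended U2OS cells for 4 h. Flux was tracked with FluxOr dye plus Red40 quencher, and kinetic rate constants normalized to controls.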
KCNH2 WT inh: inhibitors of human wildtype KCNH2 potassium channel | 340,000 compounds, 0.37% hits | activity change, % at 1.84 µM | Q12809 | U2OS, BacMam KCNH2, thallium flux FluxOr; active compounds read low;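 active = maximum activity change below -70%; inconclusive = maximum activity change between -70% and -50%; inactive = maximum activity change above -50%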; note: % is set by controls: 0 for no effect and ±100 for the full control effect
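U2OS cells were transduced with wild-type KCNH2 virus (2.03 x 10^8 / mL) for 4 h at room temperature, then cultured overnight at 37 C. Thallium flux was read with FluxOr dye. Rate constants were normalized to DMSO controls.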
Rango complex inh: prevents formation of the Rango-importin beta complex; Q14974; Rango CFP/YFP FRET sensor + importin beta, 45 min; Potency, µM (highest dose often 92.2 µM), inactives show top-dose inhibition of complex formation; 340,000 compounds, 0.031% hits; AID 540263;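 note: potency is the fitted concentration of half-maximal effect; 0% = DMSO wells and 100% = buffer wells lacking importin beta; nearly all actives have a fitted effect of over 15% in size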
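Inhibition scored from the CFP 486 nm/YFP 530 nm FRET ratio 45 min after adding 0.125 microM importin beta to 50 nM Rango biosensor preincubated 5 min with compound (room temperature, PBS with DTT, Tween-20, BSA). No-importin wells as positive control.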
Rango dissoc inh: inhibitors of RanGTP-induced Rango-importin beta complex dissociation; Potency, µM (series often up to 46.1 µM), for inactives: at the highest dose activity change, negative = inhibition; O95149+P62826; 340,000 compounds, 0.071% hits; AID 540253; Biochemical FRET Rango-importin beta, RanGTP-induced dissociation; note: potency is the fitted concentration of half-maximal effect; % of control where 0% means no effect; nearly all actives have a fitted effect of over 45% in size
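Recombinant Rango FRET biosensor (EYFP–snurportin 1 IBB–cerulean CFP10) at 0.1 uM premixed with 0.25 uM importin beta in PBS, 1 mM DTT, 0.02% Tween-20, 0.1% BSA. Compound added 5 min; RanGTP-RCC1 (0.6 uM Ran, 2 mM GTP, 0.2 uM RCC1) then triggers release, read at 45 min.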
CCT chaperon mod: modulators of cytosolic chaperonin (CCT/TRiC) activity | purified chaperonin ATPase assay, HTRF ADP detection, 30 min | activity change, % (concentration not given with the values), hits read low | 360,000 compounds, 0.3% hits; in the data active = activity change below about -30%; note: % is set by controls: 0 for no effect and ±100 for the full control effect
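TRiC (40 or 20 nM final, by batch activity) in 30 mM Tris pH 7.4, 100 mM KCl, 5 mM MgCl2, 1 mM DTT was treated with compound at 76 uM single dose, then 10 uM ATP, 30 min at 37 °C. ADP was read by HTRF Transcreener.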
Numbers without * were called inactive; ? = inconclusive; / = no result shown; [ ] = remark or other dose. Unless noted, calls come from the whole dose curve.

SMILES	Mm-Cpn inhibitor	KCNH2 3.1 block	KCNH2 WT inh	Rango complex inh	Rango dissoc inh	CCT chaperon mod
COc1ccc([C@]23Cc4cc(OC)c(OC)cc4C(O2)c2c(cc(-c4ccccc4)oc2=O)O3)cc1	1.8%[15.4 µM]	/	/	/	/	/
CCCc1cnc(NCCNCC(O)COc2ccc(Cl)c(Cl)c2)nc1 (centres undefined)	2.7%	-97.9*	22.3	1.3%	-7.3%	0.7
Cc1ccc(S(=O)(=O)CC(C)N2CCOCC2)c(S(=O)(=O)CC(C)N2CCOCC2)c1 (centres undefined)	-1.8%	8.1	-224.2*	-2.0%	-1.0%	-41.3*
Nc1ccc2c(c1)C(=O)c1cc(Cl)c(Cl)cc1-2	/	9.2	-2.6	-0.8%	25.5%	-1.6
COc1ccccc1CC(=O)N1CCN(c2cccc(C(F)(F)F)c2)CC1	-0.4%	-4.4	5.9	0.0%	-0.3%	-34.1*
O=S(=O)(NC1CCCCC1N1CCN(c2ccc(F)cc2)CC1)c1ccccc1 (centres undefined)	-0.8%	-81.1*	26.7	2.9%	0.8%	3.1
Cc1c(C#N)c2ncn(Cc3ccccn3)c(=O)c2n1-c1ccccc1	0.3%	-1.0	-18.9	4.2%	2.2%	-79.6*
CCCN1CCC2(CC1)NC(C(=O)O)Cc1c2[nH]c2ccccc12 (centres undefined)	0.7%	-0.2	-5.4	-2.1%	-12.5%	-2.3
S=C1NCN(Cc2ccccc2)CN1	1.5%	-35.4	-3.2	-1.4%	-0.3%	1.0
CC/C(=N/NC(=O)c1ccc(Br)cc1)c1ccc(OCCN2CCOCC2)cc1	0.8%	6.0	1.9	-10.2%	8.1%	0.0
c1ccc(C[C@H]2CN=C(Nc3ccccc3)N2CCCC2CCCC2)cc1	1.2%	-95.7*	-93.1*	0.0%	16.1%	1.1
CCCc1nnc(SCC(=O)N2CCCC2)n1Cc1ccco1	0.6%	7.6	-24.6	1.6%	5.7%	-46.7*
O=C(Nc1nc2ccccc2[nH]1)c1cc(F)cc(F)c1	0.2%	2.6	6.8	-4.6%	5.8%	0.5
CCCCCCCN1C(Nc2ccccc2)=NC[C@@H]1Cc1ccccc1	1.1%	-108.9*	-30.1	3.8%	3.2%	-0.1
Cc1ccc(/C(O)=C2\C(=O)C(=O)N(CCN(C)C)C2c2ccccc2F)cc1 (centres undefined)	-4.2%	7.1	14.1	2.9%	-2.7%	-1.8
O=C(CC1S/C(=N\S(=O)(=O)c2ccccc2)N(c2ccccc2)C1=O)Nc1ccc(F)cc1 (centres undefined)	-0.4%	-80.3*	-29.2	1.5%	-11.8%	-3.7
COc1cccc(COC(=O)C(Cc2ccccc2)NC(=O)c2ccco2)c1 (centres undefined)	/	27.7	28.3	/	/	-0.4
O=C(Nc1ccccc1N1CCN(C(=O)c2ccc(Cl)cc2)CC1)c1cc(Br)ccc1Cl	1.1%	-101.4*	-121.2*	4.4%	3.9%	-0.4
Cc1ccc2nc(-c3cccnc3)oc2c1	-4.0%	-179.5*	-221.4*	1.4%	3.6%	-2.8
COc1cc2c(cc1OC)C(c1ccc(-c3cc(Cl)ccc3Cl)o1)=NCC2	1.9%	-24.1	4.7	0.2%	-9.1%	-3.1
Cc1ccc(OCC(=O)N2CCN(c3nnc(-c4ccccc4)c4ccccc34)CC2)cc1	-4.1%	-70.5*	-15.6	3.1%	-7.2%	0.3
COc1ccc2oc(C(=O)Nc3cccc(S(=O)(=O)N4CCOCC4)c3)c(C)c2c1	-22.0%	8.8	18.9	-2.8%	15.7%	2.1
CCOCCCNC(=O)C(c1ccc(OC)cc1)N(Cc1ccc2c(c1)OCO2)C(=O)c1cnccn1 (centres undefined)	-1.0%	4.3	-0.8	1.3%	-16.0%	-64.7*
O=C(CCN1C(=O)c2ccccc2C1=O)NC(=S)Nc1cccc(Cl)c1	1.1%	-72.3*	-5.9	-2.1%	-11.6%	-5.3
CN1CCN(C2Cc3cc(F)ccc3Sc3ccc(Cl)cc32)CC1 (centres undefined)	/	-77.9*	-7.9	-2.6%	12.2%	-0.7
Cc1sc2nc(-c3cccnc3)nc(Cl)c2c1-c1ccccc1	-13.6%	-7.4	5.7	-3.1%	-11.2%	1.4
CC1(c2nnnn2-c2ccc3c(c2)OCCO3)CCC(=O)N1CCc1c[nH]c2ccccc12 (centres undefined)	/	/	/	/	/	-0.6
CCC(C)CCN1C(Nc2ccccc2)=NC[C@@H]1Cc1ccccc1 (some centres undefined)	0.7%	-49.3	66.8	0.1%	-27.7%	-2.5
